Experimental data as given in PubChem BioAssay (NCI).
Compounds without any hit were thinned out: in the full panel of roughly 79,000, 15% have a hit. Active and inactive are the calls of the source. No stated cut-off is given here; in the data, active means growth inhibition above about 70%; inactive means the rest.

Legend:
[1] = NCI Yeast Anticancer Drug Screen. Data for the rad52 strain (AID 147);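 further: 0% = growth of vehicle-treated control cultures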; conditions: S. cerevisiae rad52 mutant growth inhibition, stronger effect = higher value
Method in brief: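 Vehicle-treated cultures served as the reference for growth inhibition of compound-exposed yeast bearing a DNA repair mutation.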

[2] = NCI Yeast Anticancer Drug Screen. Data for the wt1 strain (AID 149);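 further: 0% = growth of vehicle-treated wt1 cultures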; conditions: S. cerevisiae wt1 strain (SPY 50644) growth inhibition, stronger effect = higher value
Method in brief: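 The wt1 strain was treated with compounds, and growth was compared with vehicle-treated cultures to give inhibition.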

[3] = NCI Yeast Anticancer Drug Screen. Data for the rad50EPP+ strain (AID 151);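 further: 0% = growth of vehicle-treated control cultures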; conditions: S. cerevisiae rad50 mutant strain, stronger effect = higher value
Method in brief: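 In this screen, rad50EPP+ yeast were exposed to compounds. Growth inhibition was scored against vehicle-treated controls.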

[4] = NCI Yeast Anticancer Drug Screen. Data for the mgt1 strain (AID 153); conditions: S. cerevisiae mgt1 mutant growth inhibition, stronger effect = higher value
Method in brief: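 mgt1 strain exposed; growth vs vehicle control recorded as inhibition.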

[5] = NCI Yeast Anticancer Drug Screen. Data for the rad50 strain (AID 155);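 further: 0% = growth of vehicle-only cultures of the same strain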; conditions: S. cerevisiae rad50 strain growth inhibition, stronger effect = higher value
Method in brief: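 Cells are treated with compound, grown, and their growth is then scored against vehicle-only cultures of the same repair-deficient yeast strain.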

[6] = NCI Yeast Anticancer Drug Screen. Data for the mec2-1 strain (AID 157); conditions: S. cerevisiae mec2-1 strain, stronger effect = higher value
Method in brief: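 Vehicle-treated cultures served as reference for growth inhibition of compound-exposed mec2-1 yeast.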

[7] = NCI Yeast Anticancer Drug Screen. Data for the rad14 strain (AID 159);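 further: 0% = growth of vehicle-treated control cultures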; conditions: S. cerevisiae rad14 strain growth inhibition, stronger effect = higher value
Method in brief: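 Readout: yeast growth inhibition, referenced to vehicle-only cultures. Strain bears a defined alteration in DNA damage repair.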

[8] = NCI Yeast Anticancer Drug Screen. Data for the sgs1 mgt1 strain (AID 161);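 further: 0% = growth of cultures given vehicle only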; conditions: S. cerevisiae sgs1 mgt1 strain, stronger effect = higher value
Method in brief: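 Inhibition of yeast growth, normalised to vehicle-treated controls, is reported for a strain bearing genetic alterations in DNA damage repair.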

[9] = NCI Yeast Anticancer Drug Screen. Data for the CLN2oe strain (AID 163);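 further: 0% = growth of vehicle-only control cultures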; conditions: S. cerevisiae CLN2oe strain, stronger effect = higher value
Method in brief: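 Inhibition relative to vehicle-treated yeast is reported. Cells: strain with genetic alteration in cell-cycle control, grown with compound.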

[10] = NCI Yeast Anticancer Drug Screen. Data for the cln2 rad14 strain (AID 165);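 further: 0% = growth equal to vehicle treated cultures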; conditions: S. cerevisiae cln2 rad14 strain, stronger effect = higher value
Method in brief: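 Each compound was tested on cln2 rad14 yeast. Inhibition of growth was calculated against vehicle-exposed controls.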

[11] = NCI Yeast Anticancer Drug Screen. Data for the bub3 strain (AID 167); conditions: S. cerevisiae bub3 mutant strain, stronger effect = higher value
Method in brief: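 Part of a panel of yeast mutants defective in DNA damage repair or cell cycle regulation. Each strain is grown with compound, and inhibition is calculated relative to solvent-treated cultures.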

[12] = NCI Yeast Anticancer Drug Screen. Data for the wt2 strain (AID 169);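 further: 0% = growth of vehicle-treated yeast cultures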; conditions: S. cerevisiae wt2 strain growth inhibition, stronger effect = higher value
Method in brief: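 Inhibition of yeast growth was determined after compound treatment, normalised to controls receiving only vehicle.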

[13] = NCI Yeast Anticancer Drug Screen. Data for the mlh1 strain (AID 171);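 further: 0% = growth of vehicle-treated control cultures of the same strain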; conditions: S. cerevisiae mlh1 strain growth inhibition, stronger effect = higher value
Method in brief: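 Vehicle-normalised growth inhibition of a repair- or checkpoint-altered yeast strain following compound treatment.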

[14] = NCI Yeast Anticancer Drug Screen. Data for the sgs1 strain (AID 173);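 further: 0% = growth of vehicle-only control cultures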; conditions: S. cerevisiae sgs1 mutant, stronger effect = higher value
Method in brief: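 Screen format: yeast with repair or checkpoint alterations, compound exposure, growth read relative to vehicle.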

[15] = NCI Yeast Anticancer Drug Screen. Data for the mlh1 rad18 strain (AID 175); conditions: S. cerevisiae mlh1 rad18 strain growth inhibition, stronger effect = higher value
Method in brief: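 Vehicle-treated cultures served as the reference for growth inhibition in a yeast strain carrying DNA damage repair alterations exposed to each compound.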

[16] = NCI Yeast Anticancer Drug Screen. Data for the rad18 strain (AID 177); conditions: S. cerevisiae rad18 mutant growth inhibition, stronger effect = higher value
Method in brief: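 Test articles were incubated with altered yeast defective in DNA damage repair. Results are given as inhibition of growth versus vehicle.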

[17] = at 5.0 µM (retest, dose inferred, filed as 0.5)
[18] = at 50.0 µM (retest, dose inferred, filed as 5.0)

Measured: growth inhibition

S=C1SCN(CCc2ccccc2)CN1CCc1ccccc1
active: [3]; at 11.0 µM 85% | [3]; at 33.0 µM 92% | [3]; at 100.0 µM 81% | [6]; at 50.0 µM 71.8% | [8]; at 50.0 µM 76.2% | [11]; [18] 72% | [11]; at 50.0 µM 79.1% | [15]; [18] 80%
inactive: [1]; at 1.2 µM 12% | [1]; at 3.7 µM 21% | [1]; at 11.0 µM 46% | [1]; at 33.0 µM 63% | [1]; at 100.0 µM 46% | [2]; at 1.2 µM 16% | [2]; at 3.7 µM -1% | [2]; at 11.0 µM 46% | [2]; at 33.0 µM 45% | [2]; at 100.0 µM 10% | [3]; at 1.2 µM 26% | [3]; at 3.7 µM 51% | [4]; at 1.2 µM 1% | [4]; at 3.7 µM 0% | [4]; at 11.0 µM 35% | [4]; at 33.0 µM 42% | [4]; at 100.0 µM 26% | [5]; at 1.2 µM -12% | [5]; at 3.7 µM 5% | [5]; [17] 7% | [5]; at 11.0 µM 50% | [5]; at 33.0 µM 64% | [5]; [18] 38% | [5]; at 50.0 µM 55% | [5]; at 100.0 µM 52% | [6]; at 1.2 µM -3% | [6]; at 3.7 µM 1% | [6]; [17] 24% | [6]; at 11.0 µM 52% | [6]; at 33.0 µM 54% | [6]; [18] 55% | [6]; at 100.0 µM 38% | [7]; at 1.2 µM -20% | [7]; at 3.7 µM -4% | [7]; at 11.0 µM 2% | [7]; at 33.0 µM 34% | [7]; at 100.0 µM 16% | [8]; [17] 9% | [8]; [18] 48% | [9]; at 1.2 µM 3% | [9]; at 3.7 µM 10% | [9]; at 11.0 µM 25% | [9]; at 33.0 µM 45% | [9]; at 100.0 µM 17% | [10]; [17] 12% | [10]; [18] 12% | [10]; at 50.0 µM 22.1% | [11]; at 1.2 µM -2% | [11]; at 3.7 µM 3% | [11]; [17] -4% | [11]; at 11.0 µM 23% | [11]; at 33.0 µM 53% | [11]; at 100.0 µM 42% | [12]; at 1.2 µM 6% | [12]; at 3.7 µM 3% | [12]; at 11.0 µM 53% | [12]; at 33.0 µM 63% | [12]; at 100.0 µM 47% | [13]; at 1.2 µM -3% | [13]; at 3.7 µM -10% | [13]; at 11.0 µM 20% | [13]; at 33.0 µM 40% | [13]; at 100.0 µM 19% | [14]; at 1.2 µM -5% | [14]; at 3.7 µM 16% | [14]; at 11.0 µM 31% | [14]; at 33.0 µM 59% | [14]; at 100.0 µM 48% | [15]; [17] -9% | [15]; at 50.0 µM 58% | [16]; at 1.2 µM 15% | [16]; at 3.7 µM 25% | [16]; at 11.0 µM 47% | [16]; at 33.0 µM 65% | [16]; at 100.0 µM 39%

C(=N/NC1=NCCN1)/c1c2ccccc2c(/C=N\NC2=NCCN2)c2ccccc12
active: [1]; at 1.2 µM 70% | [1]; at 3.7 µM 86% | [1]; at 11.0 µM 94% | [1]; at 33.0 µM 94% | [1]; at 100.0 µM 96% | [2]; at 100.0 µM 86% | [3]; at 11.0 µM 81% | [3]; at 33.0 µM 92% | [3]; at 100.0 µM 94% | [4]; at 100.0 µM 90% | [5]; at 3.7 µM 85% | [5]; [17] 74% | [5]; at 11.0 µM 93% | [5]; at 33.0 µM 94% | [5]; [18] 88% | [5]; at 50.0 µM 82.2% | [5]; at 100.0 µM 94% | [6]; at 33.0 µM 81% | [6]; [18] 80% | [6]; at 50.0 µM 83.6% | [6]; at 100.0 µM 90% | [7]; at 100.0 µM 89% | [8]; [18] 90% | [8]; at 50.0 µM 85.2% | [9]; at 100.0 µM 84% | [11]; [18] 83% | [11]; at 50.0 µM 79.7% | [11]; at 100.0 µM 88% | [14]; at 33.0 µM 81% | [14]; at 100.0 µM 92% | [15]; [18] 83% | [16]; at 33.0 µM 78% | [16]; at 100.0 µM 92%
inactive: [2]; at 1.2 µM -4% | [2]; at 3.7 µM 9% | [2]; at 11.0 µM 9% | [2]; at 33.0 µM 52% | [3]; at 1.2 µM 6% | [3]; at 3.7 µM 33% | [4]; at 1.2 µM -8% | [4]; at 3.7 µM -6% | [4]; at 11.0 µM 4% | [4]; at 33.0 µM 64% | [5]; at 1.2 µM 63% | [6]; at 1.2 µM 6% | [6]; at 3.7 µM 1% | [6]; [17] -13% | [6]; at 11.0 µM 20% | [7]; at 1.2 µM -9% | [7]; at 3.7 µM -25% | [7]; at 11.0 µM -3% | [7]; at 33.0 µM 67% | [8]; [17] -7% | [9]; at 1.2 µM -2% | [9]; at 3.7 µM -12% | [9]; at 11.0 µM 13% | [9]; at 33.0 µM 58% | [10]; [17] 7% | [10]; [18] 56% | [10]; at 50.0 µM 62.5% | [11]; at 1.2 µM -17% | [11]; at 3.7 µM -21% | [11]; [17] -35% | [11]; at 11.0 µM -17% | [11]; at 33.0 µM 58% | [14]; at 1.2 µM 0% | [14]; at 3.7 µM 8% | [14]; at 11.0 µM 22% | [15]; [17] -14% | [16]; at 1.2 µM -3% | [16]; at 3.7 µM -6% | [16]; at 11.0 µM 4%
